Here are results for 26 molecules from PubChem BioAssay (NCATS).

Experiment [1] is described as follows: qHTS to identify inhibitors of the type 1 interferon - major histocompatibility complex class I in skeletal muscle: primary screen against the NCATS Pharmaceutical Collection (AID 1347407). In a few lines:
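HLA-B HiBiT myoblasts, dexamethasone-free growth medium + 4 ng/ml IFN-b; compounds pinned 1 h after seeding, […] from 46 uM; 24 h, 37 C, 5% CO2; lytic HiBiT detection, 10 min RT, luminescence.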

For experiment [2], the target named is Protein phosphatase 1D (Homo sapiens) (UniProt O15297). The experiment in a line: RapidFire Mass Spectrometry qHTS Assay for Modulators of WT P53-Induced Phosphatase 1 (WIP1) (AID 1347424). Put shortly: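 WIP1 (10 nM final) was preincubated 1 h at room temperature with compounds in Tris-HCl pH 7.5, 30 mM MgCl2, TCEP, EGTA, BSA; 2 uM VEPPL-pS-QETFS phosphopeptide was added for 5 min, quenched with formic acid, and dephosphorylated product quantified by RapidFire MS.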

Experiment [3] shares this target. The experiment in a line: Rhodamine-PBP qHTS Assay for Modulators of WT P53-Induced Phosphatase 1 (WIP1) (AID 1347425). In a few lines:
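Read-out: Rhodamine-PBP fluorescence (ex 525/em 598 nm) for released Pi, read each minute for 11 min after adding 10 uM VEPPL-pS-QETFS; signal taken as f1 minus pre-substrate f0. Enzyme 5 nM WIP1 with 1 hr room-temperature compound preincubation.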

Experiment [4] in a line: Primary qHTS for Huh7 cytotoxicity: counterscreen for inhibitors of MERS-S pseudotyped particle cell entry (AID 1479147; calls by dose curve).
Experiment [5] is described as follows: Primary qHTS for Vero E6 cytotoxicity: counterscreen for inhibitors of SARS-S pseudo-typed particle cell entry (AID 1479150; calls by dose curve).
Experiment [6] can be described thus: Primary qHTS for inhibitors of La Crosse Virus (LACV) - induced cell death in SH-SY5Y cells (AID 1508616). Put shortly: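 SH-SY5Y cells (6000/well) plated 24 h, then given compounds by pin transfer and LACV at 0.01 MOI for 6 days at 37C. Viability measured by ATPLite luminescence, normalized to infected DMSO and uninfected DMSO.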
Experiment [7] can be described thus: qHTS to identify inhibitors of the type 1 interferon - major histocompatibility complex class I in skeletal muscle: primary screen against the NCATS Mechanism Interrogation Plate v5.0 (MIPE) Libary (AID 1347411). In a few lines:
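Immortalized human myoblasts (C25cl48) with HiBit knocked into endogenous HLA-B*08:01 were stimulated with 4 ng/ml IFN-beta and given compounds in 11-point 1:3 titration from 46 uM. After 24 h at 37 C, lytic HiBiT luminescence was read.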

A short description of experiment [8]: Primary qHTS for inhibitors of MERS-S pseudo-typed particle cell entry (AID 1479149; calls by dose curve).
The nature of experiment [9]: qHTS to identify inhibitors of the type 1 interferon - major histocompatibility complex class I in skeletal muscle: primary screen against the NCATS LOPAC collection (AID 1347405). In a few lines:
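CRISPR-engineered immortalized human myoblasts (C25cl48) with HiBiT fused to endogenous HLA-B*08:01, stimulated with 4 ng/ml IFN-beta. LOPAC compounds tested as a 7-point 1:4.3 titration (top 46 uM final), 24 h at 37 C; lytic HiBiT luminescence read.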

Experiment [10] in a line: qHTS for inhibitors of adenylyl cyclases using a fission yeast platform: a pilot screen against the NCATS LOPAC library (AID 1347410). Put shortly:
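Read-out: fbp1-GFP fluorescence by laser scanning cytometry (488 nm laser), a gain of signal when AC/cAMP-PKA signalling is inhibited. Strain CHP2027 expressing AC9, GNAS and PDE4D2; compounds at up to 57 µM; 18 h, 30C.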

The nature of experiment [11]: Validation qHTS assay for inhibitors of Activation Induced Cytidine Deaminase (AID): UDG Counterscreen signal (AID 1347427). Put shortly: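 Counterscreen read of UDG activity (2 U/mL, 4/3x) in the FRET deamination format with AID (1 uM, 4/3x), DJC20/DJC23 substrates (250 nM, 4x), 4 h at room temperature. NaOH stop, fluorescence at 560 ex/665 em.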
Experiment [12] deals with Single-stranded DNA cytosine deaminase (Homo sapiens) (UniProt Q9GZX7). Description: Validation qHTS assay for inhibitors of Activation Induced Cytidine Deaminase (AID): AID signal (AID 1347429). Put shortly: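 FRET deamination assay: 1 uM AID (4/3x stock) with UDG, compound up to 114 uM, then 250 nM DJC20/DJC23 substrate (4x stock) for 4 hr at room temperature. NaOH added, 30 min; fluorescence read 540/590 nm.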

The nature of experiment [13]: Primary qHTS for inhibitors of SARS-S pseudo-typed particle cell entry (AID 1479145; calls by dose curve).
A short description of experiment [14]: qHTS for inhibitors of Wild type Zika virus screened against the NCATS CANVASS Library (AID 1347396). In a few lines: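 Vero 766 cells, 1000/well, o/n attach; cpds pin-transferred (11-pt qHTS); WT Zika added; 72 h, 37C, 5% CO2; CellTiter Glo lumi. Uninfected + vehicle = 100% inhibition.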
The nature of experiment [15]: Viability qHTS for inhibitors of the SERCaMP assay screened against the NCATS CANVASS Library (AID 1347400). Put shortly:
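SH-SY5Y-GLuc SERCaMP MJH297-derived cells, 1000/well, plated 4 h, then exposed to compounds in an 11-point qHTS series for 48 h at 37C. Viability read as CellTiter-Glo luminescence.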

Experiment [16] in a line: Redox Reaction Profiling qHTS: Assay Interference Panel against the NCATS CANVASS Library (AID 1347401). In a few lines:
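Resazurin (5 uM) conversion to resorufin measured with 200 uM DTT in 50 mM HEPES pH 7.3, 50 mM NaCl. Compounds tested in 11-point qHTS series. Fluorescence (ex 525/em 598 nm) read before and after 15 min dark incubation.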

A short description of experiment [17]: qHTS for inhibitors of Rabies Virus screened against the NCATS CANVASS Library (AID 1347402; calls by dose curve).

Inconclusive results are not listed. Active and inactive are the calls of the source. Unless noted, the call rests on the fitted dose curve; in most records, active means well fitted curve in the direction sought with a large enough effect; inconclusive means small, poorly fitted or top-dose-only effect, or another doubt; inactive means no such curve, though single readings can be large; an effect the other way counts as inactive or inconclusive.

Protein phosphatase 1D (Homo sapiens), sequence (O15297 whole entry, looked up): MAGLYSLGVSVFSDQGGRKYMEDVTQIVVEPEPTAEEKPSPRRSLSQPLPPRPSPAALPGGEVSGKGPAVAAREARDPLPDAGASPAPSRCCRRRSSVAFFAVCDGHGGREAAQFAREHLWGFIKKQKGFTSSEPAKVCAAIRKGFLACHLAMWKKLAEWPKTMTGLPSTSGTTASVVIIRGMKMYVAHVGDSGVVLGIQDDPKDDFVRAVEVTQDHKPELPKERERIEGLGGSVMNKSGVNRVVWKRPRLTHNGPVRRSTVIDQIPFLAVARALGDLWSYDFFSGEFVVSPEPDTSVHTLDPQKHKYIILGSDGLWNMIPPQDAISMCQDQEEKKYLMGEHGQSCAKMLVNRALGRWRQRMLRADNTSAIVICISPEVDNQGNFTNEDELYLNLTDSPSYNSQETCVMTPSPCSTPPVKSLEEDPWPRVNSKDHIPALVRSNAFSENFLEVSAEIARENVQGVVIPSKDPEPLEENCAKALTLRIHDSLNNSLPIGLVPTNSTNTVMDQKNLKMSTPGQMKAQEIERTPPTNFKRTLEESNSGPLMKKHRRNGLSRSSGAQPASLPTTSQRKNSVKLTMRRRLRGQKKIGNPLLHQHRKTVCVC
Single-stranded DNA cytosine deaminase (Homo sapiens), sequence (Q9GZX7 whole entry, looked up): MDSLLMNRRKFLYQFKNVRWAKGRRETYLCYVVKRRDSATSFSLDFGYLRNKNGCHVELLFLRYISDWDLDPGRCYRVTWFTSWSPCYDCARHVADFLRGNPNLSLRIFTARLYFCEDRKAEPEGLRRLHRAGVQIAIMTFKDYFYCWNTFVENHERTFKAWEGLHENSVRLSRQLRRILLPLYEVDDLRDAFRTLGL

For `O=C1CN2CCOC2(c2ccccc2Cl)c2cc(Cl)ccc2N1` (centres undefined), the Potency result in experiment [1], in experiment [2], in experiment [4] and in experiment [5] was “inactive” each time. The outcome in experiment [3] and in [6] was inactive.

Regarding `C[C@@H]1C[C@@H]([C@H](O)CC2CC(=O)NC(=O)C2)C(=O)[C@@H](C)C1`, the Potency in [1] was 374 nM (active); in experiment [7], 262 nM (active). In addition, the molecule was called inactive in experiment [3] and in [6].

For `CCN(CC)Cc1nccn1-c1ccc([N+](=O)[O-])cc1C(=O)c1ccccc1Cl`, the Potency result in [1], in [2], in experiment [4], in experiment [8] and in experiment [5] was “inactive” each time. Further, the call in experiment [3] and in experiment [6] was inactive.

Consider `COC(=O)C1=CCCN(C)C1`, for which the outcome in [9], in experiment [10], in experiment [3], in [11], in [12] and in experiment [6] was inactive. Moreover, the Potency entry in [1] and in experiment [2] was “inactive” in each case.

`C[C@@H]1CC[C@H]2[C@@H](C)C(=O)O[C@@H]3O[C@@]4(C)CC[C@@H]1[C@]32OO4`: the Potency result in experiment [1], in experiment [7] and in experiment [2] was “inactive” in each case. The outcome in [3] and in [6] was inactive.

Take `C[C@]12CC[C@H](O)CC1=CC[C@@H]1[C@@H]2CC[C@]2(C)C(=O)CC[C@@H]12`: the Potency result in experiment [1], in experiment [7], in [2], in [13], in [4] and in [8] was “inactive” throughout. Besides, the Potency entry in experiment [5] is “inactive”. The molecule was called inactive in [6].

For the molecule `C=CCOC(Cn1ccnc1)c1ccc(Cl)cc1Cl` (centres undefined), the Potency result in experiment [1], in experiment [2], in experiment [4] and in [5] was “inactive” throughout. Moreover, the outcome in [3] and in [6] was inactive.

`COc1ccc(C(=O)N2CCCC2=O)cc1`: the result in experiment [9], in [10], in experiment [3], in [11], in experiment [12] and in [6] was inactive. Further, the Potency entry in [1], in [7], in experiment [2], in experiment [13], in experiment [4] and in experiment [8] was “inactive” throughout. For the same molecule, in [5], the Potency result was “inactive”.

Turning to `CN(C)CCc1c[nH]c2ccccc12`, the outcome in experiment [14], in experiment [15], in experiment [16], in experiment [17] and in experiment [6] was inactive. For the same molecule, in [1], the Potency entry is “inactive”.

As for `CN(C)C(=O)Oc1cc(OC(=O)N(C)C)cc(C(O)CNC(C)(C)C)c1` (centres undefined), the Potency result in experiment [1], in experiment [2], in experiment [13], in experiment [4], in experiment [8] and in experiment [5] was “inactive” in each case. Also, the result in experiment [3] and in [6] was inactive.

Consider `CN1C2CCC(C)(C)C1CC(OC(=O)C(O)(c1cccs1)c1cccs1)C2` (centres undefined), for which the Potency entry in experiment [1], in experiment [2], in experiment [4] and in [5] was “inactive” each time. For the same molecule, the result in [3] and in experiment [6] was inactive.

With `O=c1n(Cl)c(=O)n(Cl)c(=O)n1Cl`, the Potency result in experiment [1], in [2], in experiment [13], in experiment [4] and in [5] was “inactive” in each case. Also, the molecule was called inactive in experiment [3] and in experiment [6].

Regarding `C[N+]1(C)[C@@H]2CC[C@H]1CC(OC(=O)C(CO)c1ccccc1)C2` (some centres undefined), the Potency entry in experiment [1], in experiment [2], in experiment [13], in experiment [4], in [8] and in [5] was “inactive” in each case. The molecule was called inactive in [3] and in [6].

Consider `C[C@@H]1O[C@@H](O[C@@H]2C=C3CC[C@@H]4[C@H](CC[C@]5(C)[C@@H](c6ccc(=O)oc6)CC[C@]45O)[C@@]3(C)CC2)[C@H](O)[C@H](O)[C@H]1O`, for which the values for the Potency in experiment [1] and in [7] were 3.3 nM (active) and 7.4 nM (active), respectively. Further, the Potency result in experiment [2], in [13] and in [8] was “inactive” each time. In [3], the molecule was called inactive.

Consider `CC(C(O)c1ccccc1)N(C)C/C=C/c1ccccc1` (centres undefined), for which the Potency entry in experiment [1], in [2], in [4] and in [5] was “inactive” throughout. Also, the result in experiment [3] and in experiment [6] was inactive.

In the case of `O=C(NC(=O)c1c(F)cccc1F)Nc1cc(Cl)c(OC(F)(F)C(F)C(F)(F)F)cc1Cl` (centres undefined), the Potency result in experiment [1], in experiment [2], in experiment [4] and in [5] was “inactive” each time. In addition, the molecule was classed as inactive in experiment [3] and in [6].

With `CCCCC1C(=O)NC(=O)N(C2CCCCC2)C1=O` (centres undefined), the Potency entry in experiment [1], in [2], in experiment [13], in experiment [4], in experiment [8] and in experiment [5] was “inactive” throughout. Besides, the molecule was called inactive in experiment [3] and in [6].

As to `NC(=O)OCCCc1ccccc1`, the Potency entry in experiment [1], in experiment [2], in experiment [13], in experiment [4], in experiment [8] and in experiment [5] was “inactive” throughout. In addition, the outcome in experiment [3] and in [6] was inactive.

Regarding `CCCCCCCCC(=O)NCc1ccc(O)c(OC)c1`, the Potency result in experiment [1], in experiment [2], in experiment [13], in experiment [4], in experiment [8] and in experiment [5] was “inactive” each time. Further, the molecule was classed as inactive in [3] and in experiment [6].

`CC(C)[N+](C)(CCC(C(N)=O)(c1ccccc1)c1ccccc1)C(C)C`: the Potency result in [1], in experiment [2], in [13], in [4], in [8] and in [5] was “inactive” in each case. Moreover, the molecule was called inactive in experiment [3] and in [6].

Consider `Cc1ccc(N=CN(C)C=Nc2ccc(C)cc2C)c(C)c1`, for which the Potency result in [1], in experiment [2], in [13], in [4], in experiment [8] and in [5] was “inactive” each time. Further, the molecule was called inactive in [3] and in [6].

As for `NC(=O)CN1CCCC1=O`, the result in experiment [9], in experiment [10], in experiment [3], in experiment [11], in experiment [12] and in [6] was inactive. Also, the Potency result in [1], in experiment [4], in experiment [8] and in [5] was “inactive” each time.

With `CC1=C2[C@H]3OC(=O)[C@@H](C)[C@@H]3CC[C@@]2(C)C=CC1=O`, the Potency entry in experiment [1], in [2], in experiment [13], in [4], in experiment [8] and in experiment [5] was “inactive” throughout. The molecule was called inactive in experiment [3] and in experiment [6].

In the case of `N#Cc1nn(-c2c(Cl)cc(C(F)(F)F)cc2Cl)c(N)c1S(=O)C(F)(F)F` (centres undefined), the Potency entry in experiment [1], in experiment [2], in experiment [13], in experiment [4] and in experiment [5] was “inactive” each time. In addition, the result in experiment [3] and in [6] was inactive.

Regarding `COP(=O)(OC)OC=C(Cl)Cl`, the Potency entry in experiment [1], in experiment [2], in experiment [13], in experiment [4], in experiment [8] and in experiment [5] was “inactive” throughout. Also, the molecule was called inactive in experiment [3] and in experiment [6].

As for `Clc1ccc(C(OCCN2CCCCC2)c2ccccc2)cc1` (centres undefined), the Potency entry in experiment [1], in [2], in [4] and in experiment [5] was “inactive” each time. Also, the molecule was called inactive in experiment [3] and in [6].
